High-throughput results deposited in PubChem BioAssay by National Center for Advancing Translational Sciences (NCATS).
p53ts 39C kill: cytotoxicity in p53ts cells at nonpermissive temperature; H1299-p53A138V viability at 39C, ATP luminescence, 24 h; Potency, µM (doses to about 46.1 µM), hits mostly cytotoxic; 130,000 tested, 1.5% active; AID 902; further: nearly all actives have a fitted effect of over 55% in size
p53ts 32C kill: cytotoxicity in p53ts cells at permissive temperature; H1299-p53A138V at 32C, ATP luminescence viability, 24 h; Potency, µM (doses to about 46.1 µM), usual class: cytotoxic; 130,000 tested, 0.93% active; further: nearly all actives have a fitted effect of over 55% in size
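ATP-content luminescence (ATPlite) read-out after 24 h compound exposure at 32C in H1299-p53A138V cells (600/well). Tested up to 46 uM. Normalized to DMSO (0%) and 100 uM tamoxifen (100% killing); Hill-fit AC50.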
Luciferase inh: blocks Photinus pyralis firefly luciferase activity | purified firefly luciferase, luminescence, 8 min | Potency, µM (series often up to 57.1 µM), usual class: inhibitors | 72,000 tested, 2.2% active | AID 411; further: nearly all actives have a fitted effect of over 40% in size
Target sequence (P08659 whole entry, looked up): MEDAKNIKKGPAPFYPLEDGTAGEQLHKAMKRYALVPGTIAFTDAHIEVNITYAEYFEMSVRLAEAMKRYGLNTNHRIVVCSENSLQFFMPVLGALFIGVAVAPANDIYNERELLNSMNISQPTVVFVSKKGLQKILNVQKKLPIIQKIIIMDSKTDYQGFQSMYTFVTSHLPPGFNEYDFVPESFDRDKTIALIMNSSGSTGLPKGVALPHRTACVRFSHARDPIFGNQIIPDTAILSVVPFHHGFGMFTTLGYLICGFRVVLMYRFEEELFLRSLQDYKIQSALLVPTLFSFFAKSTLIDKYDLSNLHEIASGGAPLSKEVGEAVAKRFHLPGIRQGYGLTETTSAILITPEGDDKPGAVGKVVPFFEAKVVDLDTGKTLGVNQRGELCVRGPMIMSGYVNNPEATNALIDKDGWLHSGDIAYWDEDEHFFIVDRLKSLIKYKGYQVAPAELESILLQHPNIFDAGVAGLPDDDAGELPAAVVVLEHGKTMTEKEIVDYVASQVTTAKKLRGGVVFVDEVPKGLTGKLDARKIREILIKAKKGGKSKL
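Firefly luciferase (PKLight detection mix) with 10 uM ATP in pH 7.2 imidazole buffer (KCl, MgCl2, Tween 20, BSA). Compounds tested across a concentration series (qHTS). Luminescence read after 8 min at ambient temperature.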
A number is an active result; – = inactive; ? = inconclusive; · = no result shown; [ ] = dose if it differs, or a comment. Sampled rows, rich in hits. Any-hit rate of the full collection: about 2.5%. The call rests on the fitted dose curve; in most records, active means well fitted curve in the direction sought with a large enough effect; inconclusive means small, poorly fitted or top-dose-only effect, or another doubt; inactive means no such curve, though single readings can be large; an effect the other way counts as inactive or inconclusive.

SMILES | p53ts 39C kill | p53ts 32C kill | Luciferase inh
O=C(Nc1ccc(F)c(Cl)c1)c1ccc2c(Cl)c3c(nc2c1)CCCC3 | – | – | ·
Cc1ccc2c(c1)N[C@H](c1ccc(C(=O)O)cc1)c1cccn1-2 | –[9.22 µM] | –[9.22 µM] | –[11.4 µM]
COc1ccc(OCc2ccc(C(=O)N3CCOCC3)cc2)cc1 | – | – | ·
CC(C)(C)c1ccc(OCc2nc(-c3ccccn3)no2)c(Br)c1 | – | – | ?
Cc1ccccc1NC(=O)Nc1cccs1 | – | – | ·
Cc1c(-c2ccc(O)cc2)nn(-c2ccc(O)cc2)c1-c1ccc(OCCN2CCCCC2)cc1 | 32µM | ? | –
Nc1ncnc2c1ncn2[C@@H]1O[C@@H](COP(=O)(O)OP(=O)(O)OP(=O)(O)OP(=O)(O)OC[C@@H]2O[C@@H](n3cnc4c(N)ncnc43)[C@@H](O)[C@H]2O)[C@H](O)[C@@H]1O | – | – | –
CC(=O)c1ccc(NC(=O)c2nc3ccccc3n(C)c2=O)cc1 | 2.51µM | 2.51µM | ·
Cc1ccccc1NC(=O)Nc1nc2ccc(S(C)(=O)=O)cc2s1 | – | · | ·
CC(C)N(Cc1ccccc1)C(=O)COC(=O)c1ccc2c(c1)OCCO2 | – | – | –
CC(=O)c1ccc(S(=O)(=O)Nc2cccc(-c3ccc(N4CCCCCC4)nn3)c2)cc1 | 6.31µM | ? | ·
CCOC(=O)c1sc(NC(=O)COC(=O)CNC(=O)C2CCCCC2)c(C(=O)OCC)c1C | 3.2µM | ? | ·
O=c1cc(-c2ccccc2)[nH]n1-c1nc2ccccc2s1 | ? | ? | –
CC(=O)[C@@]1(N=Nc2ccc(S(N)(=O)=O)cc2)CCOC1=O | –[9.22 µM] | –[9.22 µM] | –[11.4 µM]
O=C(CNC(=O)c1ccco1)OCC(=O)c1ccc2c(c1)CCCC2 | – | – | 2µM
COc1ccc(OCC(=O)Nc2ccc3c(c2)nc2n3CCSC2)cc1 | – | – | –
O=C(Nc1ccc2c(c1)OCCO2)c1ccco1 | 12.6µM | 15.8µM | 10µM
CN(C(=O)c1ccncc1)c1nnc(-c2ccccn2)s1 | – | – | –
C=CCOCC1CN2C(CCC(C)C2c2ccc(Br)cc2)C(=O)O1 (stereo not drawn) | –[9.22 µM] | –[9.22 µM] | ·
C=CCOC(=O)C(C(C)=O)C(NC(=O)OC)c1ccc2ccccc2c1 (stereo not drawn) | –[9.22 µM] | –[9.22 µM] | ·
Cc1ccc([N+](=O)[O-])c(N)c1 | – | –[1.84 µM] | ·
COc1ccc(CNC(=O)c2cc3cc(OC)ccc3oc2=O)cc1 | – | – | ·
O=C(Nc1ccc2ccccc2c1)c1cccnc1 | – | – | 13µM
COCCN(CCOC)c1nc(C)nc2c1nc(-c1ccccc1)n2CCN1CCCC1 | – | – | ·
Cc1c(C(=O)OC(C)CCN(C)C)oc2ccccc12 (stereo not drawn) | – | – | –
SMILES | p53ts 39C kill | p53ts 32C kill | Luciferase inh
CC(C)(C)N1C(=O)[C@H]2[C@H]3[C@H](O)[C@H](O)C/C(=N/OC[C@@H](O)COCc4ccco4)[C@H]3CC[C@@H]2C1=O | –[9.22 µM] | –[9.22 µM] | –[11.4 µM]
Cc1ccccc1C(=O)Nc1ccc(Cl)cn1 | – | – | ?
c1ccc([C@H](CCN2CCCC2)c2ccccn2)cc1 | –[9.22 µM] | –[9.22 µM] | –[11.4 µM]
CS(=O)(=O)c1ccc2nc(NC(=O)c3cccs3)sc2c1 | 2.51µM | 2.51µM | 1µM
CCOc1ccc(N2C(=O)c3[nH]nc(-c4ccc(OC)cc4)c3C2c2cccs2)cc1 (stereo not drawn) | – | – | ·
Cc1ccc(-n2c(C)cc(C(=O)NS(=O)(=O)c3ccc(C)cc3)c2C)cc1 | – | ? | ·
COc1ccccc1NC(=O)C(=O)NCC(c1ccc2c(c1)OCO2)N1CCN(C)CC1 (stereo not drawn) | – | – | ·
Cn1c(-c2ccc(F)cc2)cnc1SCC(=O)N1CCCCC1 | – | – | 16µM
CC(C)N=C=NC(C)C | – | –[1.84 µM] | ·
CCOC(=O)c1ccc(NC(=O)CC2SCCNC2=O)cc1 (stereo not drawn) | 12.6µM | 12.6µM | –
C[C@@H](c1ccccc1)N1C(=O)[C@H]2[C@@H]3[C@H](O)[C@H](O)CC(=O)[C@H]3CC[C@H]2C1=O | –[9.22 µM] | –[9.22 µM] | –[11.4 µM]
CCN(CC)CCNC(=O)c1cc2c(=O)[nH]c3ccc(C)cc3c2s1 | – | – | ·
Sc1ccc2ccccc2c1CNCc1ccccc1 | –[9.22 µM] | –[9.22 µM] | –[11.4 µM]
COc1ccccc1Nc1nc2ccccc2n1C | – | ? | 16µM
Cc1ccc(/C=C/C(=O)Nc2ccccc2C(N)=O)o1 | 5µM | 7.9µM | ·
Cn1c(-c2ccc(C(C)(C)C)cc2)n[nH]c1=S | – | – | –
O=C(c1ccccc1F)N1CCN(Cc2cccc(Cl)c2)CC1 | – | – | –
COc1ccc2oc(=O)c(C(=O)Nc3cccc(C(=O)O)c3)cc2c1 | 5.01µM | 7.94µM | ·
CCOC(=O)CC(=O)CSc1nc(-c2cccnc2)ccc1C#N | – | – | –
CCCCN(C)CCCNC(=O)c1ccc2nc(N3CCCCC3)sc2c1 | – | – | ·
Cc1cccc(CC(=O)N2CC(=O)Nc3ccc(C)cc3C2c2ccc(F)cc2)c1 (stereo not drawn) | – | – | ·
Cc1ccc(OCc2nnc(-c3ccccc3)o2)cc1 | – | – | ·
CC1=C[N+](=O)c2ccccc2[N+]1=O | –[9.22 µM] | –[9.22 µM] | –[11.4 µM]
COc1ccccc1N1CCN(c2nc3ccc(C)cc3n3nnnc23)CC1 | – | – | ·
COc1ccc(C(=O)Nc2ccc(OC)c(OC)c2)cc1 | ? | ? | 25.1µM
SMILES | p53ts 39C kill | p53ts 32C kill | Luciferase inh
Cc1ccc(NC(=O)c2cccc(Cl)c2)nc1 | – | – | –
CCN1CCN(c2ncnc3c2cnn3-c2cccc(C)c2)CC1 | – | – | ·
COCCn1c(C)cc(C(=O)COC(=O)c2ccc3ncsc3c2)c1C | – | – | 25µM
Cc1c(NC(=O)c2cc(-n3cnnc3)ccc2Cl)cccc1-c1nc2ccccc2o1 | – | ? | 7.9µM
CCCn1c(C)cc(C(=O)COC(=O)c2ccc(Cl)c(S(=O)(=O)N3CCCC3)c2)c1C | ? | ? | 13µM
COC(=O)[C@@H]1C[C@@H]2CC[C@@H](O)C[C@@H]2N1Cc1ccc(N2CCOCC2)cc1 | – | – | ·
COc1ccc([C@@H]2CC(=O)c3c(O)cc(O[C@@H]4O[C@@H](CO[C@@H]5O[C@@H](C)[C@@H](O)[C@@H](O)[C@H]5O)[C@@H](O)[C@@H](O)[C@H]4O)cc3O2)cc1O | · | · | –[11.4 µM]
CN(CCO)Cc1ncccc1O | –[9.22 µM] | –[9.22 µM] | –[11.4 µM]
CCOc1ccccc1NC(=O)Cn1c(=O)n(-c2ccc(C)c(C)c2)c(=O)c2c(C)c(C(=O)N(C)C)sc21 | 13µM | – | ·
COCCn1c(C)cc(C(=O)COC(=O)c2c(C)nn(Cc3ccccc3)c2C)c1C | – | – | –
CN(C)CCC[C@@H]1c2ccccc2Oc2ccc(C(F)(F)F)cc21 | –[9.22 µM] | –[9.22 µM] | –[11.4 µM]
Cc1cc(NCCN2CCOCC2)n2ncc(-c3ccccc3)c2n1 | – | – | 20µM
COc1cccc(-c2noc(COc3ccccc3Cl)n2)c1 | – | – | ·
O=C(CC(Nc1ccc(Cl)cc1)C(=O)O)c1ccccc1 (stereo not drawn) | ? | 25.1µM | ·
Cc1cc(C(=O)COC(=O)c2n[nH]c3ccccc23)c(C)n1C | 3.2µM | 2.5µM | 13µM
CC(O)CCCCCCC/C=C/C=C/C(N)=O (stereo not drawn) | –[9.22 µM] | –[9.22 µM] | ·
CCc1ccc2oc(-c3cc(NC(=O)c4cc(OC)c(OC)c(OC)c4)ccc3O)nc2c1 | – | – | ·
